We go through 36 compounds from PubChem BioAssay.

The assay in a line: modulators of S6 phosphorylation in cells, primary screen, cell-based, A549, cytoblot, luminescence, serum-stimulated (AID 1158).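 Further: serum-stimulated A549 lung adenocarcinoma cells; signal is phosphorylated S6 detected by cytoblot immunostaining with HRP secondary.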 As to conditions: A549 phospho-S6 cytoblot, 5 h, higher = more signal.
Take `CON=C(C)CCC(=O)OC[C@H]1O[C@H](C#Cc2ccccc2)C=C[C@@H]1Oc1ccc(C)cc1`: the z-score is -0.57. Compound `CC(C)(C)N1C(=O)[C@H]2[C@H]3[C@H](O)[C@H](O)CC(=NOC[C@@H](O)COCc4ccco4)[C@@H]3CC[C@H]2C1=O` gave a z-score of -0.151.

With `CO[C@@H]1[C@H](O)CO[C@H]1C=Cc1ccccc1`, the z-score amounted to 0.722.

`CCN1C(=O)[C@H]2[C@H]3[C@H](O)[C@H](O)CC(=NOCC[C@@H]4C=C[C@H](OC(C)=O)[C@@H](COC(C)=O)O4)[C@@H]3CC[C@H]2C1=O`: the z-score was -0.401. Consider `CO[C@@H](C1CCCCC1)[C@@H](C)[C@H](OCc1cccc(Br)c1)[C@@H](C)CO`, for which the z-score was -0.337. Regarding `CCOC(=O)CCN1C(=O)[C@H]2[C@H]3[C@H](O)[C@H](O)CC(=NOCC(C)C)[C@@H]3CC[C@H]2C1=O`, the z-score is -0.651. Regarding `CCOC(=O)CCN1C(=O)[C@H]2[C@H]3[C@H](O)[C@H](O)CC(=NO[C@@H]4O[C@H](CO)[C@@H](O)[C@H](O)[C@H]4O)[C@@H]3CC[C@H]2C1=O`, the z-score was -0.235. The compound `CO[C@H]1COC(=O)CC=C[C@@H](C)COC(=O)[C@H]2CCCN2C(=O)CC=C[C@H]1C` had a z-score of 0.43. On to `CCOC(=O)[C@H](Cc1ccccc1)NC(=O)CCC1CC(OC(=O)NCc2cccc3ccccc23)CC2(CCCC(COC(=O)NCCc3ccccc3OC)O2)O1` (stereo partly specified), for which the z-score is -0.352. In turn, `Cc1ccc(S(=O)(=O)N[C@@H]2COC(=O)CC=C[C@@H](C)[C@H](NS(=O)(=O)c3ccc(C)cc3)COC(=O)[C@H](C)NC(=O)CC=C[C@H]2C)cc1` showed a z-score of 0.378. As for `CCN1C(=O)[C@H]2[C@H]3[C@H](O)[C@H](O)CC(=NOCC=C(C)CCC=C(C)C)[C@@H]3CC[C@H]2C1=O`, the z-score is -0.23. `O=C1[C@H]2[C@H]3[C@H](O)[C@H](O)CC(=NOC[C@@H](O)COCc4ccco4)[C@@H]3CC[C@H]2C(=O)N1Cc1ccccc1`: the z-score is -0.585. The compound `O=C1[C@H]2CCn3c(=O)n(-c4ccccc4)c(=O)n3[C@H]2[C@H](O)[C@@H]2O[C@H]12` came in with a z-score of -0.236. For `CON=C[C@@H](OC)[C@H](C)C=CCC(=O)OC` the value was 0.279; for `CC(C)=CCCC(C)=CCON=C1C[C@@H](O)[C@@H](O)[C@@H]2[C@@H]3C(=O)N(Cc4ccc5c(c4)OCO5)C(=O)[C@@H]3CC[C@@H]12`, -0.274. `CC(=O)OC[C@H]1O[C@H](CC=NO[C@@H](C)c2cc(-c3c(C)cc(C)cc3C)no2)C=C[C@@H]1OC(C)=O` had a z-score of -0.194. `COc1ccc(-c2cnnc(CCCn3ccnc3-c3ccccc3)n2)cc1` displayed a z-score of -0.714.

As for `O=C1C2=CC[C@H]3C(=O)N(c4ccc(F)cc4F)C(=O)[C@H]3[C@H]2[C@H](O)[C@@H]2O[C@H]12`, the z-score amounted to 0.311. On to `COC(=O)CC=C[C@@H](C)[C@@H](C=NOC[C@@H](O)COCc1ccco1)OC`, for which the z-score was 0.564. Compound `COC(=O)[C@H](C)NC(=O)CCC1CC(OC(=O)NCc2cccc3ccccc23)CC2(CCCC(COC(=O)NCCCN3CCCC3=O)O2)O1` (stereo partly specified) had a z-score of -0.463.

In the case of `CCOC(=O)[C@H](CC(C)C)NC(=O)CCC1CC(OC(=O)NCc2ccc3c(c2)OCO3)CC2(CCCC(COC(=O)NCCc3ccccc3OC)O2)O1` (stereo partly specified), the z-score is -0.116.

Turning to `CO[C@@H](C(C)C)[C@@H](C)C1OC(=O)CC1O` (stereo partly specified), the z-score was -0.289. Turning to `Cc1ccc(C(C)C)n1C(=O)OC(C)(C)C`, the z-score turned out to be 1.04. With `CCOC(=O)[C@H](Cc1ccccc1)NC(=O)CCC1CC(OC(=O)NCc2ccc3c(c2)OCO3)CC2(CCCC(COC(=O)NCCOc3ccccc3)O2)O1` (stereo partly specified), the z-score is -0.138. Regarding `CSCC[C@@H]1NC(=O)CC=C[C@@H](C)COC(=O)[C@H](C)COC1=O`, the z-score amounted to 2.08. As to `CO[C@H]1COC(=O)CCC[C@H](C)[C@@H](OC)COC(=O)CC=C[C@@H]1C`, the z-score was -0.279. The same measure for `CC(C)[C@@H](OCc1ccccc1)[C@H](C)C=NO[C@@H](C)c1cn([C@H](CO)Cc2ccccc2)nn1`: -0.78; for `CCN1C(=O)[C@H]2[C@@H]3C(=CC[C@H]2C1=O)C(=O)[C@H]1O[C@H]1[C@H]3O`: -0.383. For `CC(C)=CCCC(C)=CCON=C1C[C@@H](O)[C@@H](O)[C@@H]2[C@@H]3C(=O)N(C4CCCCC4)C(=O)[C@@H]3CC[C@H]12` the value was -0.319.

As to `C=CC[C@@H]1C=C[C@H](ON=C[C@@H](NS(=O)(=O)c2ccc(C)cc2)[C@H](C)C=CCC(=O)OC)[C@@H](CO)O1`, the z-score is -0.738. `COC(=O)[C@H](C)NC(=O)CCC1CC(OC(=O)NCCc2ccc(F)cc2)CC2(CCCC(COC(=O)NCCOc3ccccc3)O2)O1` (stereo partly specified) displayed a z-score of 0.0246.

The compound `CO[C@@H]1COC(=O)[C@H](COCc2ccccc2)NC(=O)CC=C[C@@H](C)[C@H](OC)COC(=O)[C@@H](C)NC(=O)CC=C[C@H]1C` registered a z-score of 0.166. In turn, `CC(CCC(=O)OC[C@H]1O[C@H](C#Cc2ccccc2)C=C[C@@H]1Oc1ccc(C)cc1)=NOC[C@@H](C)[C@H](OCc1ccccc1)C(C)C` showed a z-score of -0.0916. The same measure for `COC(=O)[C@H](C)NC(=O)CC=C[C@@H](C)[C@@H]1C=C[C@H](O)[C@@H](CO)O1`: 0.244. On to `C=CC[C@@H]1C=C[C@H](ON=C(C)CCN2CCCc3nc(C)c(C)cc32)[C@@H](CO)O1`, for which the z-score is -1.04. The same measure for `O=C1C=C[C@@H](O)[C@@H]2[C@@H]3C(=O)N(Cc4ccccc4)C(=O)[C@@H]3CC[C@@H]12`: 0.09.
